Assay results taken from ChEMBL document CHEMBL5724796, “Tm Shift (DSF) assay results for EUbOPEN Chemogenomics Library” (2024).
Residues, ends and D or L forms follow the SMILES beside them.

What was measured:
Conditions in all cases: Compound concentration 20.0 uM
[1] = target: Tyrosine-protein kinase ABL1 (Homo sapiens) (UniProt P00519)
[2] = target: Bromodomain-containing protein 4 (Homo sapiens) (UniProt O60885)
[3] = target: Cyclin-dependent kinase 2 (Homo sapiens) (UniProt P24941)
[4] = target: Casein kinase I isoform delta (Homo sapiens) (UniProt P48730)
Casein kinase I isoform delta (Homo sapiens), sequence (P48730 whole entry, looked up, canonical isoform): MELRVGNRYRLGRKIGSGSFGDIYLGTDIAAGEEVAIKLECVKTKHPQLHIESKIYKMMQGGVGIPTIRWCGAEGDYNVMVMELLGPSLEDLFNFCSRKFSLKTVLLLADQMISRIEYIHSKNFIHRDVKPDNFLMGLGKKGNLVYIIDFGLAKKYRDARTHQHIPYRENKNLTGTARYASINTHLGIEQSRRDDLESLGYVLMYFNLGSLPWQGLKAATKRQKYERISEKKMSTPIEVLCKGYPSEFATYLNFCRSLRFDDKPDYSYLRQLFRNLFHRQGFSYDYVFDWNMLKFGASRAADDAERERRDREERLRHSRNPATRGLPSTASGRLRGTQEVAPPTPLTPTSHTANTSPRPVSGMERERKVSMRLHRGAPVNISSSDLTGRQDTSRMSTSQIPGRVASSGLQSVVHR

[5] = target: Glycogen synthase kinase-3 beta (Homo sapiens) (UniProt P49841)
Glycogen synthase kinase-3 beta (Homo sapiens), sequence (P49841 whole entry, looked up): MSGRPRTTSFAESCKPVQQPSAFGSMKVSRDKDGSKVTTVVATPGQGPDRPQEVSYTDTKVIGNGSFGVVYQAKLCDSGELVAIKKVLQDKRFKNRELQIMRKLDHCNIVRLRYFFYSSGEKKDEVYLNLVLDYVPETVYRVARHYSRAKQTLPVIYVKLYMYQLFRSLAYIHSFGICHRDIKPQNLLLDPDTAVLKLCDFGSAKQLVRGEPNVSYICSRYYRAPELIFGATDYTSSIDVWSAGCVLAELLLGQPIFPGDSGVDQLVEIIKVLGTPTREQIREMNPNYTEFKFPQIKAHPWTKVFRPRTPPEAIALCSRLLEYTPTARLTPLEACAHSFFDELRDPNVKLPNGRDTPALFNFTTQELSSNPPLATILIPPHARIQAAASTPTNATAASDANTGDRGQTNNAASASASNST

[6] = target: Mitogen-activated protein kinase 1 (Homo sapiens) (UniProt P28482)
Mitogen-activated protein kinase 1 (Homo sapiens), sequence (P28482 whole entry): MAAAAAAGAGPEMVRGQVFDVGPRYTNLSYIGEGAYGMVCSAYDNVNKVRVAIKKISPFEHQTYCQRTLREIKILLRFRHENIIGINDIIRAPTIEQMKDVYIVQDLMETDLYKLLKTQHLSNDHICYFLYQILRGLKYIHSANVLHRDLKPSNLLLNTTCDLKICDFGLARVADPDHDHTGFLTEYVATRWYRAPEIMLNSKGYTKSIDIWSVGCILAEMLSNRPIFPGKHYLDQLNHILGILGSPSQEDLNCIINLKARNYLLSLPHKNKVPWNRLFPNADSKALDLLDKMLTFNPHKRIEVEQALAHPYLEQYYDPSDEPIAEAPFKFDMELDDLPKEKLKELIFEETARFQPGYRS

[7] = target: T1, Aurora kinase A (Homo sapiens) (UniProt O14965)
T1 sequence (whole entry): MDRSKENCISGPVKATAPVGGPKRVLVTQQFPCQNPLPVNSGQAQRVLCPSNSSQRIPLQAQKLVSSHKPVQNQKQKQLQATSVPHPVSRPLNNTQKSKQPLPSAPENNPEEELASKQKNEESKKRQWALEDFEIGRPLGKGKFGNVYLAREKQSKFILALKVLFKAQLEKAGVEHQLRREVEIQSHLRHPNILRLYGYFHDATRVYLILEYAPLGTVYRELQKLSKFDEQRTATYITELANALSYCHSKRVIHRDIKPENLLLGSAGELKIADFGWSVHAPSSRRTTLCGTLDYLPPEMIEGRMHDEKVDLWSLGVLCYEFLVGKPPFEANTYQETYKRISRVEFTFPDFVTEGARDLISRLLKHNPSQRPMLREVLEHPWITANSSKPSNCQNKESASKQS

[8] = target: T2, Transcription intermediary factor 1-alpha (Homo sapiens) (UniProt O15164)
T2 sequence (whole entry): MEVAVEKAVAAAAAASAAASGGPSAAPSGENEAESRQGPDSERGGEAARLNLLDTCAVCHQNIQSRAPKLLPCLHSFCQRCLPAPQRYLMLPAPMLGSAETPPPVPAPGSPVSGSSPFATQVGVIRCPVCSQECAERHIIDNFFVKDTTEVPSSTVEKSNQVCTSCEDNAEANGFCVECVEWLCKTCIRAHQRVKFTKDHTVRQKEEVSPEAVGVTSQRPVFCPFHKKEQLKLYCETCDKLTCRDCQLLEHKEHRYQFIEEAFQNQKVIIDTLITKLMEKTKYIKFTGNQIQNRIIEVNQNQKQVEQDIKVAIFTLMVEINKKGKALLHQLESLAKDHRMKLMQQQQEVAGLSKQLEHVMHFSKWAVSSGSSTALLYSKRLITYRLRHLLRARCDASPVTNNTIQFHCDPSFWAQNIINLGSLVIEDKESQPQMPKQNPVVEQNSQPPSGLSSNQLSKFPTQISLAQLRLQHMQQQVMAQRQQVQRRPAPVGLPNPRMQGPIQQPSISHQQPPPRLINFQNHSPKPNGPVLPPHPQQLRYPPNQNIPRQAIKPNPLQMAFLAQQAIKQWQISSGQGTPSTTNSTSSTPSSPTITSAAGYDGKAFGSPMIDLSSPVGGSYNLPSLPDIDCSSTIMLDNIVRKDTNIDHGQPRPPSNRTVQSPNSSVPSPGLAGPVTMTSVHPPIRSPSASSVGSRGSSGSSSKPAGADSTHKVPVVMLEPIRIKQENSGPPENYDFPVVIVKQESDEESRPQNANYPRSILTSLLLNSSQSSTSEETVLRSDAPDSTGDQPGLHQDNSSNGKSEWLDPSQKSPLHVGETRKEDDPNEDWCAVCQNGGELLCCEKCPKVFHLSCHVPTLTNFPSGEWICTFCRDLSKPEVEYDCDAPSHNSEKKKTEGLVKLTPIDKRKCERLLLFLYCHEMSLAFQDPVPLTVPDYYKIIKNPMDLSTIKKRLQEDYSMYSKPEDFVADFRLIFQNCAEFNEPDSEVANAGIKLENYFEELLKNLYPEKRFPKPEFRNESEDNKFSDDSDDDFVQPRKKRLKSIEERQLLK

Tyrosine-protein kinase ABL1 (Homo sapiens), sequence (P00519 whole entry): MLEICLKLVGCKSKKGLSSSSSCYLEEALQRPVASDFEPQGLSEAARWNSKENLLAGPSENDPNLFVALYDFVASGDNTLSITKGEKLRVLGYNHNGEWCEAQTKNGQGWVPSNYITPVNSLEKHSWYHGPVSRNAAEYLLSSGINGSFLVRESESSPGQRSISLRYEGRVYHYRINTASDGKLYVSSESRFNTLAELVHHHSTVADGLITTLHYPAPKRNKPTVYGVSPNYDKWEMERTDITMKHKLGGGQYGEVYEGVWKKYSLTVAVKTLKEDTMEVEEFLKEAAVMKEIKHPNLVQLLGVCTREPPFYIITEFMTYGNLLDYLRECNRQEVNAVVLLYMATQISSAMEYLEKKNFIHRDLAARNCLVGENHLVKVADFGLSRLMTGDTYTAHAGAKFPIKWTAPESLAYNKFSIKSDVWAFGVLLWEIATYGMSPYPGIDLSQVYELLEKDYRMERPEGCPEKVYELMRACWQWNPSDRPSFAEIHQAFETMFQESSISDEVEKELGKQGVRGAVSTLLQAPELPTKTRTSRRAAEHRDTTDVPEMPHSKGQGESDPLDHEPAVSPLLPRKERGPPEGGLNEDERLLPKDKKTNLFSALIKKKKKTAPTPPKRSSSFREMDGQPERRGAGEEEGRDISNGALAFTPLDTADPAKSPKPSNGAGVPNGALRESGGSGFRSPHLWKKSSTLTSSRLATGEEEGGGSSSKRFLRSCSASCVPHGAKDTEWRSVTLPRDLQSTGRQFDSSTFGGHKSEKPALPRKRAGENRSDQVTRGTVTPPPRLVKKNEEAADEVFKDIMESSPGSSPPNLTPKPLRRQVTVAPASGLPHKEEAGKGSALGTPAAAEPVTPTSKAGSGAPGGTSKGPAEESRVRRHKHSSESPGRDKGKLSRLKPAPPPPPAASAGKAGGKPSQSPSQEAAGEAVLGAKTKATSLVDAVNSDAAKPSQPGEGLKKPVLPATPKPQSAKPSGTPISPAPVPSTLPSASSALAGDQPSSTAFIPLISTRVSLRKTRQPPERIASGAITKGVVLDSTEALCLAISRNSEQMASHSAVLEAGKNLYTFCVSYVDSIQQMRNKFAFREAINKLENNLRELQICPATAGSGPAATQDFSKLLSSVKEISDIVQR

Structure (SMILES) | ΔTm [1] [°C] | ΔTm [2] [°C] | ΔTm [3] [°C] | ΔTm [4] [°C] | ΔTm [5] [°C] | ΔTm [6] [°C] | ΔTm [7] [°C] | ΔTm [8] [°C]
CCc1c(C)nc(-c2ccc(Cl)s2)nc1Nc1ccc(CC(=O)O)cc1 | 0.97 | -2.77 | 0.44 | -0.04 | 0 | 0.51 | -0.9 | 1.46
CC(C)C[C@@H](C=O)NC(=O)[C@@H](NS(=O)(=O)c1ccc(F)cc1)C(C)C | -0.01 | -1.83 | -0.11 | 0.22 | -0.13 | 0.01 | -1.2 | -1.15
COc1ccccc1[C@H]1[C@H](C(=O)O)[C@H](c2ccccc2OC)[C@H]1C(=O)Oc1cccc2ccccc12 | 0.47 | -2.56 | -0.65 | -3.09 | 0 | -0.07 | -2.4 | -2.09
CCOC(=O)NCCCC(=O)NCCc1ccccc1 | 0.36 | -0.9 | -0.09 | 0.24 | 0.15 | 0.16 | -1.13 | -0.68
Cc1cc(C(=O)CN2CCC(O)CC2)c(C)n1-c1ccc(C#N)cc1 | 0.11 | -2.81 | -0.05 | -0.34 | -0.73 | 0.01 | -2.48 | -1.8
O=C(O)Cc1ccc(Cc2cc(-c3cccc(Cl)c3)nc(C(F)(F)F)c2)cc1 | 0.68 | -4.37 | 1.64 | -0.18 | -1.53 | 0.39 | -2.1 | -0.93
CCN1C(C)(C)CC(Oc2ccc(C(=O)Nc3ccc(NC(=O)Nc4cc(C(C)(C)C)on4)cc3)nc2)CC1(C)C | 1.14 | -1.48 | 0.38 | 0.21 | 0.25 | -3.48 | 0.68 | -0.32
O=C(CN1CCN(c2ccc(F)cn2)CC1)Nc1nc2c(s1)CCCC2 | 0.42 | -2.75 | 0.14 | -0.25 | 0.02 | 0.86 | -1.16 | -2.28
O=C(CNC(=O)[C@H](COP(=O)(O)O)NC(=O)CCc1c[nH]c2ccccc12)NCCCCc1ccccc1 | 0.34 | -3.51 | 0.72 | -0.09 | -0.2 | 0.17 | -1.56 | 0.45
CCCOc1cccc(Oc2cc3c(cc2NS(=O)(=O)c2cccc(C(=O)NCCOCCOCCOCC(=O)N[C@H](C(=O)N4C[C@H](O)C[C@H]4C(=O)NCc4ccc(-c5scnc5C)cc4)C(C)(C)C)c2)n(C)c(=O)n3C)c1 | 0.11 | -8.44 | -3.98 | 0.83 | -4.03 | 0 | -2.91 | -3.82
CCNC(=O)c1cc2c(-c3cc(C(C)(C)O)ccc3Oc3c(C)cc(F)cc3C)cn(C)c(=O)c2[nH]1 | 0.23 | 11.1 | 0.42 | -0.31 | -0.33 | 1.43 | -2.76 | 0.91
CN(C)CCCN(CC[C@H](N)C(=O)O)C[C@H]1O[C@@H](n2cnc3c(N)ncnc32)[C@H](O)[C@@H]1O | 0.32 | -2.2 | -0.1 | 0.02 | -1.16 | 0.04 | -0.74 | -1.49
Nc1ncnc2nc(-c3ccc(N4CCOCC4)nc3)cc(-c3cccc(Br)c3)c12 | 4.32 | -3.54 | 0.07 | 2.63 | -0.95 | -0.25 | 0.37 | 0.24
COc1ccc2c(c1)OC(C)(C)C(c1ccccc1)C2c1ccc(OCCN2CCCC2)cc1 (configuration not stated) | -0.02 | -3.83 | -2.04 | -0.1 | 0 | -2.68 | 0.51 | -3.44
CC(=O)N[C@@H](CC(C)C)C(=O)N[C@@H](CCC(=O)O)C(=O)N[C@H](C(=O)N[C@H](C=O)CC(=O)O)C(C)C (Ac-LEVD-aldehyde) | 0.2 | -2.55 | -0.57 | 0.25 | -2.05 | -0.12 | -1.87 | -2.52
C[C@]12CCCN1CC1=NNC(=O)c3cc(F)cc4[nH]c2c1c34 | 0.67 | 2.16 | 2.04 | 1.06 | 8.59 | 0.1 | 1.26 | 0
Cn1ncc(-c2nn(C)c3ncnc(N4CCC4)c23)c1-c1ccc(C(F)(F)F)cc1 | 0.03 | -2.92 | -1.77 | -0.3 | -1.09 | 0.4 | -2.16 | -2.31
COC(=O)C1=C(C(=O)OC)[C@@]2([C@@H](Cc3ccc(C)cc3)Nc3ccccc3)C=C[C@@H]1O2 | 0.44 | -0.64 | 0.54 | -0.66 | -1.68 | -0.27 | -2.34 | 1.28
CC(c1cccc2ccccc12)n1cnc2c(=O)[nH]c(Cc3ccccc3)nc21 (configuration not stated) | 0.22 | -5.4 | -0.82 | 0.84 | -1 | -0.16 | -3.08 | -1.81
CC(C)(C)C1CCN(C(=O)n2ncc(C(O)(c3ccccc3)c3ccccc3)n2)CC1 | -2.72 | -5.41 | -2.83 | 0.67 | -5.44 | 0.52 | -4.85 | -0.34
CC(=O)N1CCC(Nc2cc(C(=O)NC[C@H](O)CN3CCc4ccccc4C3)ncn2)CC1 | 0.44 | -0.33 | 0.19 | 0.07 | 0.18 | 0.06 | -0.79 | -0.38
O=C(c1cc(Cc2n[nH]c(=O)c3ccccc23)ccc1F)N1CCn2nc(C(F)(F)F)nc2C1 | 0.72 | -2.42 | 0.1 | -0.28 | -0.21 | 0.61 | -2.34 | -0.51
Cc1ncsc1-c1ccc(CNC(=O)[C@@H]2C[C@@H](O)CN2C(=O)[C@@H](NC(=O)COCC(C)(COCCOCCOCCNC(=O)C[C@@H]2N=C(c3ccc(Cl)cc3)c3c(sc(C)c3C)-n3c(C)nnc32)COCCOCCOCCNC(=O)C[C@@H]2N=C(c3ccc(Cl)cc3)c3c(sc(C)c3C)-n3c(C)nnc32)C(C)(C)C)cc1 | -0.19 | 0 | -4.95 | -6.12 | -4.05 | -12 | -4.07 | -6.48
CS(=O)(=O)c1ccc(Oc2cc(F)cc(C#N)c2)c2c1[C@H](O)C(F)(F)C2 | 0.43 | -2.67 | 0.56 | -0.1 | 0.06 | 0.15 | -1.44 | 0.31
COc1cc(-c2cn(C)c(=O)c3cnccc23)cc(OC)c1CN(C)C | 0.4 | -1.71 | 0.82 | -0.03 | 0.26 | 0.18 | -1.01 | 0.87
Cc1ccc2[nH]c(-n3nc(C)c(Cc4ccccc4)c3O)nc2c1 | 0.97 | -3.32 | 0.2 | 0.73 | 0.42 | 0.56 | -1.88 | -0.69
C[C@H]1CCCN1Cc1nc2cc(NC(=O)c3ccc4c(cnn4C)c3)ccc2[nH]1 | 2.18 | -0.92 | 0.64 | 0.92 | -0.87 | 0.27 | -0.14 | -0.88
O=C(NCc1ncccc1F)c1coc(CCNCCc2nc3ccccc3[nH]2)n1 | 0.46 | -3.66 | -0.13 | -0.23 | -0.87 | -0.05 | -2.57 | -0.59
Cc1[nH]c2c(N3CCCCC3)c(-c3ccccc3)nn2c(=O)c1-c1ccc(O)cc1 | -0.07 | 0.61 | 0.64 | -0.07 | -1.39 | 0.65 | -0.41 | -0.15
